PubChem BioAssay (EPA / NIEHS)
Records with an inconclusive call do not appear. Active and inactive are the calls of the source. Rule for the calls, unless noted: active = hit-call score of the fitted dose curve at least 0.9, where 1 is the maximum; inactive = score below 0.9.

Experiments:
[1] = CCTE_Mundy_HCI_Cortical_Synap_Neur_Matur_BPCount: CCTE's Synaptogenesis and Neurite Maturation Assay in rat cortical cells for Branch Point Count, Mundy Lab (AID 2284211)
Summary of the method: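 HCI read-out of branch points from MAP2/synaptophysin/Hoechst immunofluorescence; rat cortical cultures, AraC DIV 5, dosing DIV 7, fixed DIV 12; fit in positive direction vs DMSO baseline.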

[2] = CCTE_Mundy_HCI_Cortical_NOG_NeuriteCount: CCTE's Neurite Outgrowth Assay in rat cortical cells for Neurite Count, Mundy Lab (AID 2284212);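 note: cells fixed about two days after chemical exposure began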
Summary of the method: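 Rat cortical primary cells; compound added 2 h post-plating, 1/10 dilution of working solution. Anti-betaIII-tubulin/AF488 ICC; ArrayScan neurite count vs DMSO.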

[3] = CCTE_Mundy_HCI_Cortical_NOG_NeuriteLength: CCTE's Neurite Outgrowth Assay in rat cortical cells for Neurite Length, Mundy Lab (AID 2284213)
Summary of the method: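 First, rat primary cortical cells were plated and, 2 h later, given test chemical as a 1/10 dilution. Finally, βIII-tubulin immunostaining enabled automated imaging of neurite length.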

[4] = CCTE_Mundy_HCI_Cortical_Synap_Neur_Matur_NeuriteLength: CCTE's Synaptogenesis and Neurite Maturation Assay in rat cortical cells for Neurite Length, Mundy Lab (AID 2284214)
Summary of the method: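 Neurite length quantified by automated high-content imaging of MAP2, synaptophysin and Hoechst staining. Rat cortical cells received chemical from DIV 7 to DIV 12 […], glial growth arrested by AraC at DIV 5; DMSO baseline.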

[5] = CCTE_Mundy_HCI_Cortical_Synap_Neur_Matur_NeuriteSpotCountPerNeuron: CCTE's Synaptogenesis and Neurite Maturation Assay in rat cortical cells for Neurite Spot Count per Neuron Count, Mundy Lab (AID 2284215)
Summary of the method: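 Synapse density is scored as synaptophysin spots along neurites per neuron in fixed rat cortical neurons, measured at DIV 12 after chemical dosing at DIV 7. DMSO is the negative control and activity baseline.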

[6] = CCTE_Mundy_HCI_Cortical_Synap_Neur_Matur_SynapseCount: CCTE's Synaptogenesis and Neurite Maturation Assay in rat cortical cells for Synapse Count, Mundy Lab (AID 2284218)
Summary of the method: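 High-content imaging of synaptophysin puncta per MAP2-positive neuron (Hoechst nuclei) in rat cortical cells exposed DIV 7–12 after glial arrest with AraC at DIV 5; decrease relative to DMSO scored.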

[7] = CCTE_Mundy_HCI_Cortical_Synap_Neur_Matur_NeuriteCount: CCTE's Synaptogenesis and Neurite Maturation Assay in rat cortical cells for Neurite Count, Mundy Lab (AID 2284222);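 note: exposure from day 7 to day 12 in vitro with readout at day 12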
Summary of the method: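 Primary rat cortical cells were plated, treated with AraC at DIV 5, then exposed to chemicals from DIV 7 through DIV 12. After fixation and immunostaining for MAP2 and synaptophysin, imaging quantified neurites, with DMSO as the negative control.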

[8] = CCTE_Mundy_HCI_Cortical_Synap_Neur_Matur_CellBodySpotCount: CCTE's Synaptogenesis and Neurite Maturation Assay in rat cortical cells for Cell Body Spot Count, Mundy Lab (AID 2284223)
Summary of the method: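 Synapse number at neuronal cell bodies was quantified as synaptophysin puncta per neuron in rat cortical cultures exposed from DIV 7 to DIV 12. Values were normalised to DMSO.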

[9] = UKN2_HCS_IMR90_cell_viability: Viability Assessment in the University of Konstanz (UKN) Leist Lab Neural Crest Cell Migration Assay in human induced IMR90 Pluripotent Stem Cells (UKN2) (AID 2284233);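 note: viability of neural crest cells differentiated from IMR90 iPSC measured by calcein-AM fluorescence imaging; cells exposed to compound for 24 h after a 24 h migration phase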
Summary of the method: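 cMINC format, iPSC-derived neural crest (IMR90); 24 h migration (EGF/FGF, N2-S), then 24 h toxicant. Calcein-AM/H-33342 stain 30 min; fluorescence intensity by HCS; DMSO-normalised, bidirectional fitting.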

[10] = CCTE_Mundy_HCI_Cortical_NOG_BPCount: CCTE's Neurite Outgrowth Assay in rat cortical cells for Branch Point Count, Mundy Lab (AID 2284237)
Summary of the method: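 Measured 50.33 h after dosing, this morphology endpoint uses rat primary cortical cultures labelled for betaIII-tubulin. Branch points are quantified by high-content imaging, with DMSO as negative control and baseline.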

[11] = CCTE_Mundy_HCI_hNP1_Casp3_7: CCTE's Caspase-Glo 3/7 Assay in human neuroprogenitor cells for Apoptosis, Mundy Lab (AID 2284240)
Summary of the method: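 Neuroepithelial-lineage stem cells from WA09 embryonic cells were treated with chemicals after 40–44 h of culture. Twenty-four hours later, caspase-3/7 activation was detected luminescently after a 30 min room-temperature reagent step, with DMSO as baseline.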

[12] = IUF_NPC2c_oligodendrocyte_migration_120hr: Leibniz Research Institute for Environmental Medicine (IUF) 120-hour Neural Progenitor Cell Migration Assay for Oligodendrocyte Migration (NPC2c) (AID 2284297);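 note: O4-positive oligodendrocyte migration distance divided by radial glia migration distance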
Summary of the method: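 Primary hNPC spheres migrating on extracellular matrix, exposed five days to a 7-point dilution series with solvent control. Oligodendrocyte migration was scored by high-content imaging of O4 immunostaining and expressed relative to radial glia distance.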

[13] = IUF_NPC2a_radial_glia_migration_120hr: Leibniz Research Institute for Environmental Medicine (IUF) 120-hour Neural Progenitor Cell Migration Assay for Radial Glia Migration (NPC2a) (AID 2284298)
Summary of the method: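 In this multiplexed test, fetal hNPC spheres migrate radially on poly-D-lysine/laminin in N2 medium (37C, 5% CO2, pH 7.2-7.6) under continuous compound exposure over five days. Migration is scored at 120 h from automated Hoechst nuclear imaging.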

[14] = IUF_NPC2a_radial_glia_migration_72hr: Leibniz Research Institute for Environmental Medicine (IUF) 72-hour Neural Progenitor Cell Migration Assay for Radial Glia Migration (NPC2a) (AID 2284299)
Summary of the method: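 Radial glia migration (µm, sphere core edge to migration front, four directions averaged) from brightfield images at 72 h; hNPC spheres differentiating on PDL/laminin in N2 medium, compound exposure at 7 concentrations from plating.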

[15] = IUF_NPC2b_neuronal_migration_120hr: Leibniz Research Institute for Environmental Medicine (IUF) 120-hour Neural Progenitor Cell Migration Assay for Neuron Migration (NPC2b) (AID 2284300)
Summary of the method: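 Neurons identified by TUBB3 immunostaining and Hoechst nuclei; migration distance measured automatically on fixed wells at 120 h, normalized to glia migration. Exposure spanned five days of differentiation in N2 medium, seven test concentrations.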

[16] = IUF_NPC3_neuronal_differentiation_120hr: Leibniz Research Institute for Environmental Medicine (IUF) 120-hour Neuronal Differentiation Assay (NPC3) (AID 2284301)
Summary of the method: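 Neuronal differentiation of primary human neural progenitors measured by high-content imaging: percent TUBB3+ of Hoechst+ nuclei within migrated area at 120 h, seven-point serial dilution plus solvent control, gain or loss relative to DMSO.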

[17] = IUF_NPC4_neurite_length_120hr: Leibniz Research Institute for Environmental Medicine (IUF) 120-hour Neuronal Morphology Assay for Neurite Length (NPC4) (AID 2284302)
Summary of the method: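 Neurons from differentiating human fetal neural progenitor spheres are scored for average neurite length after five days of compound exposure. Fitting uses DMSO as negative control.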

[18] = IUF_NPC5_oligodendrocyte_differentiation_120hr: Leibniz Research Institute for Environmental Medicine (IUF) 120-hour Oligodendrocyte Differentiation Assay (NPC5) (AID 2284304; active = hit-call score of the fitted dose curve at least 0.9, where 1 is the maximum;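 note: primary human fetal neural progenitor spheres plated to migrate and differentiate; share of O4-positive cells among Hoechst nuclei found by CNN image analysis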)
Summary of the method: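 Human primary NPC neurospheres migrating and differentiating on laminin for 120 h under continuous compound exposure (serial dilution, solvent control). Endpoint: percent O4+ oligodendrocytes among Hoechst nuclei, detected by CNN image analysis, with DMSO as negative control.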

[19] = IUF_NPC4_neurite_area_120hr: Leibniz Research Institute for Environmental Medicine (IUF) 120-hour Neuronal Morphology Assay for Neurite Area (NPC4) (AID 2284305; active = hit-call score of the fitted dose curve at least 0.9, where 1 is the maximum)
Summary of the method: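 Endpoint at 120 h: automated imaging of TUBB3/Hoechst-stained differentiating human neural progenitor spheres, neurite area per neuron from skeletonization. DMSO solvent control, not above 0.1%, set the baseline; medium was half-replaced on day 3.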

[20] = IUF_NPC2-5_cytotoxicity_72hr: Cytotoxicity Assessment at 72 hours in the Leibniz Research Institute for Environmental Medicine (IUF) Neural Progenitor Cell Migration and Differentiation Assay for Cytotoxicity (NPC2-5) (AID 2284306; active = hit-call score of the fitted dose curve at least 0.9, where 1 is the maximum;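 note: LDH release into supernatant measured by resorufin fluorescence marking membrane damage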)
Summary of the method: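 Primary human neural progenitor spheres migrate and differentiate on laminin. Compound is present from the start of differentiation, with DMSO kept at or below 0.1%. At 72 h, supernatant LDH is quantified fluorometrically, with values fitted in the positive direction.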

[21] = IUF_NPC2-5_cytotoxicity_120hr: Cytotoxicity Assessment at 120 hours in the Leibniz Research Institute for Environmental Medicine (IUF) Neural Progenitor Cell Migration and Differentiation Assay (NPC2-5) (AID 2284307; active = hit-call score of the fitted dose curve at least 0.9, where 1 is the maximum)
Summary of the method: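 Fluorescence (RFU) from LDH-driven resazurin reduction in medium supernatants measured loss of membrane integrity after 120 h of compound exposure of differentiating primary human neural progenitor spheres on an extracellular matrix.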

[22] = IUF_NPC2-5_cell_number_120hr: Cell Number Assessment at 120 hours in the Leibniz Research Institute for Environmental Medicine (IUF) Neural Progenitor Cell Migration and Differentiation Assay (NPC2-5) (AID 2284308);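 note: count of Hoechst-stained nuclei in migration zone around plated human neural progenitor spheres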
Summary of the method: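 Cell number is taken as all Hoechst-positive nuclei detected in the area into which cells migrate out of the sphere, scored at 120 h and referenced to DMSO solvent control, which was kept at no more than 0.1%.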

[23] = IUF_NPC2-5_viability_120hr: Viability Assessment at 120 hours in the Leibniz Research Institute for Environmental Medicine (IUF) Neural Progenitor Cell Migration and Differentiation Assay (NPC2-5) (AID 2284312)
Summary of the method: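 Human fetal (GW 16-19) neural progenitor spheres of 0.3 mm were plated on poly-D-lysine/laminin in N2 differentiation medium and exposed from day 0 for 120 h, with half-medium refresh at day 3. Viability was read as alamar blue resazurin-to-resorufin fluorescence against DMSO.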

[24] = CCTE_Mundy_HCI_iCellGluta_NOG_NeuriteLength: CCTE's Neurite Outgrowth Assay in iCellGluta cells for Neurite Length, Mundy Lab (AID 2284318; active = hit-call score of the fitted dose curve at least 0.9, where 1 is the maximum)
Summary of the method: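 Automated high-content imaging of betaIII-tubulin (Alexa Fluor-488) and Hoechst-stained cells gave neurite length, normalized to the DMSO baseline.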

[25] = IUF_NPC1_cytotoxicity_72hr: Cytotoxicity Assessment at 72 hours in the Leibniz Research Institute for Environmental Medicine (IUF) Neural Progenitor Cell Proliferation Assay (NPC1) (AID 2284332; active = hit-call score of the fitted dose curve at least 0.9, where 1 is the maximum;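 note: rising LDH signal means more cytotoxicity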)
Summary of the method: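 Cytotoxicity by LDH membrane-integrity assay on medium supernatants, fluorescence via resazurin reduction, after 3-day single exposure of primary hNPC spheres at 37C, pH 7.2-7.6 with growth factors. Fitted upward against baseline.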

[26] = CCTE_Mundy_HCI_iCellGluta_NOG_NeuronCount: CCTE's Neurite Outgrowth Assay in iCellGluta cells for Neuron Count, Mundy Lab (AID 2284340; active = hit-call score of the fitted dose curve at least 0.9, where 1 is the maximum;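 note: cells fixed about 48 h after compound addition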)
Summary of the method: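 Neuron count read by automated high-content imaging of Hoechst 33342 and betaIII-tubulin/Alexa Fluor-488 labelling in human iPSC glutamatergic neurons. Activity fitted relative to DMSO.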

[27] = CCTE_Mundy_HCI_iCellGluta_NOG_NeuriteCount: CCTE's Neurite Outgrowth Assay in iCellGluta cells for Neurite Count, Mundy Lab (AID 2284342; active = hit-call score of the fitted dose curve at least 0.9, where 1 is the maximum;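 note: chemical exposure about 48 hours starting 2 hours after plating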)

Measured: AC50

[Cl-].[Cl-].[NH2-].[NH2-].[Pt+4]
active: [1] 0.029 µM | [16] 9.95 µM | [17] 33.2 µM | [20] 34.7 µM | [22] 28.4 µM | [24] 26 µM | [26] 85.7 µM | [27] 70 µM
inactive: all other assays above
